CYP2C9 inhib – blockers of cytochrome P450 2C9 activity – biochemical, luminescence, ADME assay, primary screen; P11712; 96,000 tested, 20% active; inhibition, % at 5 µM; CYP2C9 Supersomes, luciferin-H conversion;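 active = blocking of liver enzyme CYP2C9 beyond about 50% at 5 µM, limit read from the data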
Target sequence (P11712 whole entry, looked up): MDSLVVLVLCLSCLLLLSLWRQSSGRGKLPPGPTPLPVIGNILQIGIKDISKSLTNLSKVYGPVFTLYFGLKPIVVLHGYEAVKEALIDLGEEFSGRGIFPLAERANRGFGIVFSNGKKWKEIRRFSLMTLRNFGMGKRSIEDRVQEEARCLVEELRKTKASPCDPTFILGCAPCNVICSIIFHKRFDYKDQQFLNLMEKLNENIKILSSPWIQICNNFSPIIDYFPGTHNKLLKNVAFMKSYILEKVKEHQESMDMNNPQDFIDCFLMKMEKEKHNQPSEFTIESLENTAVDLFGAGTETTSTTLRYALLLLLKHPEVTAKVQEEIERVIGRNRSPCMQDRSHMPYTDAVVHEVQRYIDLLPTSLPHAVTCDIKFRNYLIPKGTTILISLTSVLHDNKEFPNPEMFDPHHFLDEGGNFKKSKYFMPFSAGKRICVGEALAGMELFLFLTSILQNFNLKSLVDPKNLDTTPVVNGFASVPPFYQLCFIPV
CYP2C9 activ – human CYP2C9 activators, primary screen, biochemical, luminescence. recombinant CYP2C9, luciferin-H conversion; hits give high values; factor 1 = untreated enzyme, 0 = blocked. 96,000 tested, 1.4% active. activation factor at 5 µM;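 active = activation factor of 2 or more for CYP2C9 at a 5 µM dose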;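 also: 0 = sulfaphenazole-blocked wells and 1 = vehicle-only wells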
CYP2C19 inh – blockers of cytochrome P450 2C19 activity – biochemical, luminescence, ADME assay, primary screen. AID 778, 2007. 96,000 tested, 21% active. inhibition, % at 5 µM. P33261. CYP2C19 Supersomes, luciferin-H EGE luminescence, 30 min;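 active = CYP2C19 inhibition above a set limit at 5 µM in the primary screen, cut at about 50% in these data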;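 also: plate controls were negative control wells for no effect and 2.5 mM tranylcypromine positive control for full effect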
PLAP act – PLAP enzyme activators, biochemical, luminescence, HTS; Alkaline phosphatase, placental type (Homo sapiens), P05187; purified PLAP enzyme, luminescent substrate read-out; hits give high values; activation fold at 20 µM; 96,000 tested, 1.2% active; AID 696, 2007; in the data active = activation fold above about 2
CYP2C19 activ – human CYP2C19 activators, primary screen, biochemical, luminescence | Cytochrome P450 2C19 (Homo sapiens), P33261 | recombinant CYP2C19, luciferin-H EGE luminescence; hits give high values; 0 = fully inhibited enzyme, 1 = untreated enzyme | activation factor at 5 µM | 96,000 tested, under 10 active | AID 1025, 2008;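 active = activation factor of at least 2 at 5 µM in the primary screen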;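 also: 0 = wells with 2.5 mM tranylcypromine and 1 = vehicle-only wells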
* = called active by the depositor. Compounds with a hit are over-represented: about 31% of the library has one in this group of screens.

SMILES	CYP2C9 inhib	CYP2C9 activ	CYP2C19 inh	PLAP act	CYP2C19 activ
O=C(O)CC(CNS(=O)(=O)c1ccccc1)c1ccccc1 (centres undefined)	6	0.9	6	1.1	0.9
c1cncc(-c2nc3c(ccc4ccccc43)[nH]2)c1	20	0.8	13	1	0.9
CC(=O)N1CCC(Nc2ccc(C)cc2)CC1	54*	0.5	6	1	0.9
CCCCNC(=O)CCn1nc(-c2ccccc2)ccc1=O	-7	1.1	-6	1	1.1
COCCCN(C(=O)Nc1ccccc1)C(C)c1ccncc1 (centres undefined)	60*	0.4	77*	1	0.2
C=CCNc1nc(SCC=C)nc2ccsc12	-82	1.8	41	0.9	0.6
O=C(c1noc2c1CCc1ccccc1-2)N1CCc2ccccc2C1	-74	1.7	60*	1.2	0.4
CCCSC(=O)N(CC)CC(=O)Nc1c(CC)cccc1CC	62*	0.4	66*	1	0.3
O=C(Cn1c(=O)oc2ccccc21)N1CCN(c2ccccc2)CC1	-2	1	24	1.1	0.8
COc1ccccc1-c1cc(C(=O)NCc2ccco2)no1	-89	1.9	14	0.9	0.9
CC1Cc2ccccc2N1C(=O)CSc1nnnn1C (centres undefined)	-7	1.1	43	0.9	0.6
Cc1cc(C)c(S(=O)(=O)N2CCCCC2)c(C)c1N(C)S(=O)(=O)c1ccccc1	59*	0.4	30	1.1	0.7
Cc1noc(C)c1C(=O)N1CCN(Cc2ccccc2)CC1	10	0.9	91*	1	0.1
COc1cc(CNc2ccccc2SC)cc(OC)c1OC	89*	0.1	95*	1.5	0.1
C/C(Cl)=C/CN1C(=O)C2C3C=CC(C3)C2C1=O (centres undefined)	29	0.7	73*	0.9	0.3
CC(C)CC(NC(=O)C1CCC(C)CC1)C(=O)NCc1cccnc1 (centres undefined)	54*	0.5	30	1	0.7
CCNC(=O)O/N=C(\C)c1sc(-c2ccc(Cl)cc2)nc1C	24	0.8	41	0.9	0.6
O=C1C2C3C=CC(C2C(=O)N1C1CCCCC1)C1C(=O)N(C2CCCCC2)C(=O)C31 (centres undefined)	23	0.8	26	1.5	0.7
CCn1c(SCC(=O)Nc2ccc3c(c2)OCCO3)nnc1-c1cccs1	52*	0.5	33	0.6	0.7
CN1c2ccccc2C(C)(C)C12C=Nc1c(ccc3ccccc13)O2 (centres undefined)	33	0.7	7	1	0.9
O=C(O)c1ccccc1NCc1ccncc1	76*	0.2	1	1	1
CC(C)CCNC(=O)C(c1cccs1)N(CC1CCCO1)C(=O)Cn1nnc2ccccc21 (centres undefined)	13	0.9	2	0.9	1
Cc1nc2sc(C(c3ccco3)N3CCN(c4ccccc4F)CC3)c(O)n2n1 (centres undefined)	69*	0.3	92*	1.6	0.1
O=c1cc2c(nn1Cc1ccc(Cl)cc1Cl)-c1ccccc1CC2	67*	0.3	51*	0.9	0.5
Cc1ccc(S(=O)(=O)Nc2cc(NC(=O)CN3CCOCC3)ccc2Cl)cc1	86*	0.1	33	1.4	0.7
SMILES	CYP2C9 inhib	CYP2C9 activ	CYP2C19 inh	PLAP act	CYP2C19 activ
COc1ccc2[nH]c(C(=O)O)c(CCNC(C)=O)c2c1	31	0.7	-5	0.9	1
COc1ccc(S(=O)(=O)N(C)c2ccc(C(=O)N3CCOCC3)cc2)cc1OC	-25	1.2	31	1.3	0.7
CCSc1ccccc1C(=O)NCc1ccco1	-11	1.1	7	0.8	0.9
O=C(COC(=O)c1cc(S(=O)(=O)N2CCOCC2)ccc1Cl)Nc1ccc2c(c1)OCO2	61*	0.4	68*	1	0.3
COCCNC(=O)C(c1ccc(C)o1)N(C(=O)c1snc(C(N)=O)c1N)c1cc(C)cc(C)c1 (centres undefined)	56*	0.4	66*	1.5	0.3
COC(=O)CSC1=C(C#N)C(=O)NC(c2ccccc2)S1 (centres undefined)	92*	0.1	58*	1.6	0.4
Cc1ccc2nc(NC(=O)CCNS(=O)(=O)c3ccc(Br)s3)sc2c1	44	0.6	50	1.1	0.5
Cc1onc(COc2ccccc2O)c1Br	10	0.9	73*	0.8	0.3
COc1ccc(CCNC(=O)CSc2cc(=O)[nH]c(N)n2)cc1OC	-9	1.1	-3	0.9	1
CCCCC(=O)Nc1ccc(C(=O)N2CCN(c3ccccc3OC)CC2)cc1	77*	0.2	57*	1.6	0.4
CC1(C)N=C(c2ccccc2)C(=O)N1	-7	1.1	42	0.9	0.6
CCCCOCCCn1cnc2c([nH]c3cc(OC)ccc32)c1=O	13	0.9	43	0.7	0.6
Cc1nn(-c2ccc(Cl)cc2)c2sc(C(=O)N3CCN(c4ccccn4)CC3)cc12	18	0.8	0	1	1
FC(F)(F)c1nc2nncn2c2c1CCCCC2	-1	1	6	0.9	0.9
COC(=O)Cc1cc(=O)n2[nH]c(C(F)(F)F)nc2n1	15	0.9	33	0.9	0.7
CCC(NC(=O)Nc1nccs1)(C(F)(F)F)C(F)(F)F	7	0.9	21	0.8	0.8
COc1cc(Cl)c(C)cc1NC(=O)CSc1nnc(-c2ccccn2)n1Cc1ccco1	50*	0.5	16	1	0.8
Cc1ccc2c(c1)nnn2C1CCN(CC(=O)c2ccc(Cl)cc2)CC1	0	1	14	1.1	0.9
CC(Sc1nc2ccc(Br)cc2[nH]1)C(=O)O (centres undefined)	6	0.9	6	1.1	0.9
COc1c(N)c2ccccc2[nH]c1=O	2	1	4	0.9	1
FC(F)(F)C1CC(c2cccs2)Nc2ncnn21 (centres undefined)	8	0.9	6	0.9	0.9
O=C(OCn1nnc2ccccc2c1=O)c1ccco1	10	0.9	16	0.8	0.8
Cc1ccc(Br)cc1S(=O)(=O)N1CCN(c2ccccc2)CC1	18	0.8	64*	1.2	0.4
Cc1cccc(C(=O)NC2CC3CCCC(C2)N3C(=O)NC2CCCCC2)c1 (centres undefined)	49	0.5	48	0.9	0.5
COc1ccccc1N1CCN(c2nc3c(C)cccn3c(=O)c2C=O)CC1	-71	1.7	69*	1.3	0.3

Bioassay records from PubChem.
